From PMC5540273 (PLoS ONE, 2017)

Key:
Details in all cases: concentration: 1 μM, replicates: in singlicate; n = 1
[1] = tested on: PIK3C2G
[2] = tested on: PIK3CA
[3] = tested on: PIK3CB
[4] = tested on: PIK3CD
[5] = tested on: PIK3CG
[6] = tested on: T1, PIK4CB
T1 construct: gene PI4KB

[7] = tested on: PIKFYVE
[8] = tested on: PIM1
[9] = tested on: PIM2
[10] = tested on: PIM3
[11] = tested on: PIP5K1A
[12] = tested on: PIP5K1C
[13] = tested on: PIP5K2B
[14] = tested on: T2, PIP5K2C
T2 construct: gene PIP4K2C

[15] = tested on: T3, PKAC-alpha
T3 construct: gene PRKACA

[16] = tested on: T4, PKAC-beta
T4 construct: gene PRKACB

[17] = tested on: PKMYT1
[18] = tested on: PKN1
[19] = tested on: PKN2
[20] = tested on: PLK1
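Also: KINOMEscan kinase panel screen.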

SMILES	%Inh [1]	%Inh [2]	%Inh [3]	%Inh [4]	%Inh [5]	%Inh [6]	%Inh [7]	%Inh [8]	%Inh [9]	%Inh [10]	%Inh [11]	%Inh [12]	%Inh [13]	%Inh [14]	%Inh [15]	%Inh [16]	%Inh [17]	%Inh [18]	%Inh [19]	%Inh [20]
Cc1ccc(S(=O)(=O)Nc2ccc(Nc3nccc(Nc4cccc5[nH]ncc45)n3)cc2)cc1 [GSK581271]	0%	0%	0%	0%	5%	77%	0%	11%	0%	0%	0%	31%	13%	57%	0%	0%	15%	22%	0%	0%
c1ccc(Oc2ccc(Nc3ccnc4cc(-c5ccc(CNCCN6CCOCC6)o5)ccc34)cc2)nc1 [GW567145]	0%	0%	0%	0%	0%	0%	50%	0%	0%	0%	62%	71%	21%	57%	0%	0%	0%	0%	0%	0%
CN(C)S(=O)(=O)c1cc(-c2ccc3nccc(-c4cccc(S(N)(=O)=O)c4)c3c2)cnc1N [GSK1669921]	96%	100%	96.6%	98.8%	99.9%	96.5%	96.6%	19%	0%	12%	0%	36%	21%	85%	3%	10%	0%	57%	0%	33%
Cn1cc(-c2ccc3c(c2)CCN3C(=O)Cc2cccc(Cl)c2)c2c(N)ncnc21 [GSK2606590]	0%	0%	15%	0%	39%	0%	0%	31%	0%	8%	0%	22%	10%	1%	7%	5%	9%	0%	0%	7%
Nc1n[nH]c2cnc(-c3ccccc3)cc12 [SB-642124]	0%	0%	0%	0%	0%	14%	0%	38%	0%	13%	40%	0%	32%	18%	0%	0%	15%	0%	31%	0%
CSc1cccc2c(-c3ccncn3)c(-c3ccc(F)cc3)nn12 [GW514786]	0%	0%	0%	0%	0%	0%	19%	0%	0%	15%	0%	47%	8%	8%	14%	36%	6%	0%	0%	7%
CC(C)c1nc(-c2cccc(NS(=O)(=O)c3c(F)cccc3F)c2F)c(-c2ccnc(Nc3ccc(N4CCOCC4)nc3)n2)s1 [GSK2008607]	0%	6%	0%	0%	0%	0%	31%	11%	0%	0%	0%	45%	0%	87%	0%	0%	24%	6%	0%	0%
COc1ccc(CNC(=O)NC2CCN(c3ccnc(Nc4ccc(F)cc4)n3)CC2)cc1 [GSK1379788]	0%	0%	0%	0%	0%	0%	6%	0%	0%	0%	5%	57%	4%	9%	0%	0%	0%	0%	0%	0%
Cc1ccc(C(=O)Nc2ccc(Nc3ccnc4cc(-c5nccs5)ccc34)cc2O)cc1.Cl [GW494702]	23%	0%	0%	0%	0%	30%	0%	0%	6%	0%	0%	9%	0%	28%	0%	0%	0%	0%	0%	1%
COc1ccc(Nc2nccc(NCCNC(=O)c3cc4ccccc4s3)n2)cc1 [GSK1379896]	0%	0%	32%	0%	0%	0%	0%	8%	0%	2%	0%	48%	22%	24%	0%	0%	0%	0%	0%	7%
